Shown are actives, neighbours in structure and some others; about 1.2% of the full set was active somewhere.
Vc quorum ag-1 – inducers of Vibrio cholerae quorum light production without autoinducers, primary screen, BH1578 luxS cqsA deficient, single point; V. cholerae BH1578 lux reporter, luminescence, 6 h; activation, % at 18.7 µM; AID 588436, 2011; hit rate 0.16% among 350,000; in the data active = activation mostly above about 9.7%, no sharp cut-off
ugtP null kill – growth inhibition of ugtP-null S. aureus, primary screen, RN4220 ugtP deletion, OD600; AID 1259309, 2017; growth inhibition, % (test concentration not listed); 16 h; hit rate 0.54% among 330,000; in the data active = growth inhibition above about 68%;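 also: plate controls were untreated wells for no effect and antibiotic for full effect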
Mtb bLac sens – beta-lactam sensitization of Mtb H37Rv, H37Rv | M. tuberculosis H37Rv growth with meropenem, percent inhibition | inhibition, % at 25 µM | hit rate 0.27% among 330,000;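 also: growth measured after seven days incubation then overnight dye step; 0% = bacteria only wells and 100% = bacteria with antibiotic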
RN4220 kill – growth inhibition of S. aureus RN4220, primary screen, OD600 | inhibition, % (no concentration beside the values) | AID 1259311, 2017 | 16 h | hit rate 0.33% among 330,000; in the data active = inhibition above about 85%;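 also: plate controls were untreated cells for no effect and reference antibiotic for full effect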
PfHsp40 rescue – rescue of yeast from PfHsp40 toxicity, primary screen, S. cerevisiae, ATP luminescence. growth rescue, % at 12.5 µM. S. cerevisiae expressing PfHsp40, growth rescue. hit rate 0.68% among 340,000; in the data active = growth rescue above about 28%, passing the limit was not always enough;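 also: yeast W303a lacking pdr1 and pdr3 grown in galactose medium; growth measured after three days at 30 °C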
Vc quorum ag-2 – V. cholerae lux activation without autoinducers – BH1578 luxS cqsA deficient, cherry-pick, plate reader, dose response | V. cholerae BH1578 lux reporter, luminescence, 6 h | activation, % at 50 µM | shares compounds with Vc quorum ag-1 | 620 tested, under 10 active
The depositor's hits bear a star; i = inactive; . = not tested or not shown; + = active, no number. Unless noted, no rule for the calls is given here.

SMILES	Vc quorum ag-1	ugtP null kill	Mtb bLac sens	RN4220 kill	PfHsp40 rescue	Vc quorum ag-2
COc1ccc(C=NNC(=O)c2ccc(C)cc2)cc1CN1CCN(c2ccc(F)cc2)CC1	.	-5	.	5	.	.
COc1ccccc1NC(=O)COC(=O)c1cc(C)oc1C	.	10	3	5	-1	i
CCOC(=O)C1=c2sc(=Cc3ccncc3)c(=O)n2C(N)=C(C(=O)OC)C1c1ccncc1 (stereo unspecified)	.	-4	.	3	.	.
CC=CC(=O)Nc1cccc(C2=NOC3(C2)CC(C(N)=O)N(C(=O)C(C)=CC)C3)c1 (stereo unspecified)	.	0	.	5	.	.
O=[N+]([O-])c1ccc(N2CCOCC2)c2c1no[n+]2[O-]	35*	.	.	.	.	1
Cc1ccc(C)c(NS(=O)(=O)c2ccc(NC(=O)CSc3ccc(Cl)cc3)cc2)c1	0	-25	-7	-2	-2	.
Cc1ccc(C(=O)Nc2nnc(-c3ccncc3)o2)cc1	0	9	95	-5	-1	.
O=C(CNC(=O)c1ccc(F)cc1)NN=Cc1cc(Br)ccc1OCc1ccccc1	.	-4	.	-5	.	.
CC(C)(C)[C@]1(O)CC2OC(=O)C[C@@]23C(=O)OC2OC(=O)C(O)[C@]213 (stereo partly specified)	.	29	.	27	.	.
Cc1onc(-c2ccccc2)c1C(=O)NC(=S)Nc1sc2c(c1C#N)CCCC2	.	1	-1	5	0	.
S=C(c1ccc(N2CCOCC2)cc1)N1CCCCC1	20*	2	-4	-2	0	0
CCn1nnnc1SCC(=O)c1ccc2c(c1)OCCO2	+	-3	-15	-4	-1	i
O=C(O)C(Cc1ccccc1)n1c(=S)[nH]c2ccccc2c1=O (stereo unspecified)	0	4	11	4	0	.
CCN(CC)S(=O)(=O)c1cc(C(=O)Nc2ccc(Cl)cn2)ccc1C	0	11	-3	-1	-1	.
COC(=O)[C@H](Cc1ccccc1)NC(=O)N1Cc2ccccc2C[C@H]1C(=O)OC	i	-6	-5	2	-1	.
Cc1cccc(OCC(=O)N(C)CCc2ccccn2)c1	25*	10	-2	-3	0	0
Cc1ccccc1OCC(=O)OCC(=O)N1CCCc2ccccc21	14	8	60	4	0	0
COC(=O)CN1CCN(C(c2ccccc2)c2ccccc2)CC1	0	1	-8	-1	2	.
CCOc1cc(C=NNC(N)=O)cc(Br)c1OCc1ccccc1	.	8	.	-6	.	.
CC1(NC(=O)N2CCCCC2)CCS(=O)(=O)C1 (stereo unspecified)	6	0	6	0	0	.
C=C1C2CCC3C(O)[C@@]2(CC(O)[C@@]2(O)C1CC(O)C2(C)C)C[C@@]3(C)O (stereo partly specified)	.	-9	.	6	.	.
CCOC(=O)C1CCCc2c1[nH]c1c(C(=O)O)cccc21 (stereo unspecified)	12	-5	17	8	-1	1
Cc1ncc(S(=O)(=O)c2ccccc2)c(-c2ccc(Cl)cc2Cl)n1	17*	21	-4	14	0	0
CCOc1ccccc1N(CC(=O)Nc1ccc2c(c1)OCCO2)S(C)(=O)=O	21	0	5	2	0	0
COc1ccccc1NC(=O)Cc1ccc(-c2ccccc2)cc1	+	12	12	13	11	i
SMILES	Vc quorum ag-1	ugtP null kill	Mtb bLac sens	RN4220 kill	PfHsp40 rescue	Vc quorum ag-2
CN(C)C(=O)C1CC1C(O)C(CO)NC(=O)C(Cc1ccccc1)NC(=O)OC(C)(C)C (stereo unspecified)	.	-4	.	8	.	.
CCCOc1ccc(-c2nc(OC)c3ccccc3n2)cc1	25*	22	98	-4	0	0
CC(=O)OC(C(O)=C(C#N)c1nc2ccccc2[nH]1)c1ccccc1 (stereo unspecified)	.	-10	.	3	.	.
Cc1cc2c(ncn2C)c(NS(=O)(=O)c2ccccc2Cl)c1C	-2	0	0	3	6	.
Cc1cc2c(ncn2C)c(NS(=O)(=O)c2cc(Cl)ccc2Cl)c1C	17*	4	8	17	0	0
Cc1ccc(S(=O)(=O)N2C(c3cccc(C)c3)CC=C(C(=O)O)C2c2cccc(Cl)c2)cc1 (stereo unspecified)	.	59	.	30	.	.
O=C(c1cccs1)N(c1cccc(Cl)c1)C1C=CS(=O)(=O)C1 (stereo unspecified)	i	3	5	5	-1	.
N/C(=N\N=Cc1cccs1)SC1CC(=O)N(c2ccc(Br)cc2)C1=O (stereo unspecified)	.	6	.	-8	.	.
Cc1ccc(-c2csc3nc4cc(C(N)=O)ccc4c(=O)n23)cc1	1	5	-8	-2	0	.
O=C(COc1ccccc1[N+](=O)[O-])NN=Cc1cccs1	.	4	.	7	.	.
COC(=O)Nc1ccc(S(=O)(=O)NCCO)cc1	12	7	-7	8	1	0
Clc1ccc2c(NN=Cc3cccnc3)ccnc2c1	.	9	.	3	.	.
CC(C)n1nnnc1SCC(=O)c1ccc2c(c1)OCCO2	+	4	9	4	24	i
O=C(Cc1ccc(Cl)cc1)NNC(=S)NC(=O)c1cccs1	-1	8	65	40	5	.
CC(C)c1ccc(CNc2nnnn2C)cc1	.	0	-1	1	0	i
CCOC(=O)C1=C(C)N=C2SCCC(=O)N2C1c1cc(Br)ccc1OC (stereo unspecified)	12	-3	-5	-2	0	0
CC(=O)c1ccc(-n2nncc2C(C)(C)C)cc1	i	-5	5	-1	0	.
OCCN1CCN(CC(O)COc2ccc(Cl)cc2)CC1 (stereo unspecified)	17*	8	-5	6	0	0
CS(=O)(=O)NNC(=O)c1sccc1OCc1ncc(C(F)(F)F)cc1Cl	14	5	-3	6	0	7
CC(C)[C@H](NC(=O)c1ccccc1F)C(=O)NC1CCCCC1	0	10	0	7	1	.
CCCCCCn1c(=O)c(C(=O)Nc2nc(CC(=O)OCC)cs2)c(O)c2ccccc21	-1	21	99	43	-1	.
COC(=O)c1ccc(C2c3c(oc4ccc(F)cc4c3=O)C(=O)N2CCO)cc1 (stereo unspecified)	0	-7	0	0	-1	.
COc1ccc(Cl)cc1NC(=O)COC(=O)c1cc(C)oc1C	+	-8	2	3	1	589
CN(C)CCn1nnnc1SCC1=C(C(=O)O)N2C(=O)[C@@H](NC(=O)Cc3csc(N)n3)[C@H]2SC1	0	.	1	.	-1	.

Screening data deposited in PubChem by several laboratories.
